# Records with an inconclusive call do not appear. Activity calls are given as the source filed them. Calls follow the shape of the dose curve; as a rule, active = well fitted curve in the direction sought with a large enough effect; inconclusive = small, poorly fitted or top-dose-only effect, or another doubt; inactive = no such curve, though single readings can be large; an effect the other way counts as inactive or inconclusive. Where a SMILES comes first, the peptide text is derived from it. The star is where a group is joined. Hexanoyl = CCCCCC(=O)*
# How the values were obtained:
# [1] = Confirmatory screen GU Rhodamine qHTS for Zika virus inhibitors qHTS (AID 1347157); conditions: purified enzyme assay, Rhodamine110 substrate fluorescence, 15 min; series mostly up to 114 µM; also: nearly all actives have a fitted effect of over 70% in size; also: potency is read from the fitted curve at half-maximal effect
# How it was run: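 Noncovalent NS2B hydrophilic domain/NS3 protease complex (25 nM final) in 10 mM Tris-HCl pH 8.0, 0.01% Tween 20, preincubated 15 min with compounds (up to 114 microM), then 1.5 microM Rhodamine110 substrate. Fluorescence change over 15 min fitted to 4-parameter Hill.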
# [2] = test system: Zika virus NS2B-NS3 protease (unlinked complex); experiment: Primary screen GU Rhodamine qHTS for Zika virus inhibitors: Unlinked NS2B-NS3 protease assay (AID 1347159); conditions: Recombinant ZIKV NS2B-NS3 protease, Rhodamine110 substrate fluorescence; series mostly up to 107 µM; also: nearly all actives have a fitted effect of over 60% in size; also: potency is read from the fitted curve at half-maximal effect
# How it was run: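 Percent inhibition derives from the 15-min fluorescence change (ex 480, em 540 nm), normalized to no-enzyme and no-inhibitor wells. Reactions contained 25 nM NS2B-NS3 complex and 1.5 microM substrate in 10 mM Tris-HCl pH 8.0.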
# [3] = Confirmatory screen NINDS Rhodamine qHTS for Zika virus inhibitors (AID 1347161); conditions: purified enzyme assay, Rhodamine110 substrate fluorescence, 15 min; series mostly up to 114 µM; also: nearly all actives have a fitted effect of over 60% in size; also: potency is read from the fitted curve at half-maximal effect
# How it was run: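 Purified NS2B-NS3 protease with the NS2B hydrophilic domain joined by a flexible linker (25 nM) in 10 mM Tris-HCl pH 8.0, 0.01% Tween 20, preincubated 15 min at RT with compound; Rhodamine110 peptide substrate 1.5 µM; fluorescence change over 15 min; 4-parameter Hill fit.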
# [4] = test system: Zika virus NS2B-NS3 protease (linked construct); experiment: Primary screen NINDS Rhodamine qHTS for Zika virus inhibitors (AID 1347160); conditions: purified NS2B-NS3 protease, Rhodamine110 substrate fluorescence; series mostly up to 33.1 µM; also: nearly all actives have a fitted effect of over 55% in size; also: potency is read from the fitted curve at half-maximal effect
# How it was run: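 In 10 mM Tris-HCl pH 8.0 containing 0.01% Tween 20, linked NS2B-NS3 protease (25 nM final) is exposed to test compounds for 15 min. Cleavage of 1.5 microM Rhodamine110 substrate is tracked by fluorescence over 15 min.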
# [5] = test system: Zika virus NS2B-NS3 protease (linked); experiment: 384 well plate NINDS AMC confirmatory qHTS for Zika virus inhibitors (AID 1347163); conditions: Recombinant NS2B-NS3 protease, Ac-VKTGKR-AMC fluorescence; series mostly up to 100 µM; also: nearly all actives have a fitted effect of over 50% in size; also: potency is read from the fitted curve at half-maximal effect
# How it was run: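 Linked NS2B-NS3 protease (final 5 nM, 30 nM or 60 nM) was preincubated with compounds (final up to 1 mM) for ~15 minutes. Ac-VKTGKR-AMC substrate (final 30 microM) then reacted for 25 minutes at room temperature in the dark. Fluorescence (ex 355/em 460 nm) was normalized to no-enzyme and no-inhibitor controls.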
# [6] = test system: Zika virus NS2B-NS3 protease (linked construct); experiment: 384 well plate NINDS Rhodamine confirmatory qHTS for Zika virus inhibitors (AID 1347164); conditions: rhodamine-110 peptide substrate fluorescence; series mostly up to 100 µM; also: nearly all actives have a fitted effect of over 65% in size; also: potency is read from the fitted curve at half-maximal effect
# How it was run: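 Cleavage of Ac-LKRR-Rhodamine 110 (10 microM final) by linked protease (final 5, 30 or 60 nM) was followed as fluorescence at 485/538 nm after 25 min, room temperature, dark. Compounds preincubated ~15 min.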
# [7] = Vero cells viability qHTS for Zika virus inhibitors (AID 1347167); conditions: cytotoxicity counter-screen (Zika); series mostly up to 45.9 µM
# How it was run: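 Cells seeded at 2.5 x 10^5 cells/mL in DMEM with 4% FBS and attached overnight at 37 degrees C, then exposed to compound for 24 to 48 hours. Viability read as ATP content by CellTiter Glo luminescence.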
# [8] = test system: Zika virus NS2B-NS3 protease (unlinked complex); experiment: Confirmatory screen GU AMC qHTS for Zika virus inhibitors (AID 1347153); conditions: Recombinant NS2B-NS3 protease, AMC substrate fluorescence; series mostly up to 111 µM; also: nearly all actives have a fitted effect of over 70% in size
# How it was run: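 Compounds were preincubated 15 min at room temperature with 25 nM noncovalent NS2B-NS3 protease at pH 8.0; AMC substrate added at 10 microM and 15-min fluorescence gain (340/450 nm) converted to percent inhibition, fitted 4-parameter.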
# [9] = ZIKV-mCherry secondary qHTS for Zika virus inhibitors (AID 1347158); conditions: Vero cells, ZIKV-mCherry infection imaging, 48-72 h; series mostly up to 49.2 µM; also: top concentration of the series differs between compounds
# Excerpt: Assay Submitters (PI): Avindra Nath, Ph.D., National Institute of Neurological Disorders and Stroke (NINDS), Bethesda, MD Radhakrishnan Padmanabhan, Ph.D., Georgetown University (GU), Washington D.C. Zika Virus causes congenital defects, including microcephaly and is associated with Guillain-Barre syndrome, eningoencephalitis and myelitis in infected adult. […] Using a target-based approach, we hope to establish a screening paradigm to uncover novel, cell-active NS2B-NS3 protease (Zika Virus) specific inhibitors from NCATS' collection of small molecules using qHTS. […] Four assay panel was created to identify potential Zika Virus inhibitors. Namely, (1) GU unlinked NS2B-NS3 AMC tagged protease qHTS, (2) GU unlinked NS2B-NS3 Rhodamine tagged protease qHTS, (3) NINDS linked NS2B-NS3 AMC tagged protease qHTS, (4) NINDS linked NS2B-NS3 Rhodamine tagged protease qHTS. Active compounds were re-acquired and re-screened to confirm inhibition. Inhibitors were further screened against various confirmatory and counterscreens in dose response format. […] A DAPI (mCherry counterscreen) which determine Vero cell toxicity was used to exclude false positive compounds. […] Early Translation Branch (ETB) National Center for Advancing Translational Sciences (NCATS), Rockville, MD National Institute of Health (NIH), Bethesda, Maryland
# 384 well ZIKV-mCherry Assay: We have developed a new orthogonal imaging assay in 384-well plate format, which uses recombinant virus ZIKV-mCherry in Vero cells. Briefly, 30 microL of Vero cells derived from a green monkey cell line, were dispensed by Multidrop Dispenser into a clear solid bottom black 384 well plate (ultracarrier, Perkin Elmer LifeSciences) at a concentration of 5,000 cells per well. The plate was incubated overnight in a CO2 incubator at 37 degrees C. Compounds were delivered as a 126 nL DMSO solution by Kalypsys pintool transfer. Following compound transfer, 10 microL of ZIKV-mCherry was added at an MOI of 1 and incubated in a CO2 incubator for 48-72 hrs at 37 degrees C. After sufficient incubation of infected cells in test plates, 8 microL of 32% PFA was dispensed into assay plates to fix cells and incubated for 20 min at room temperature. Plates were washed 3 times with PBS using BioTek EL406 microplate washer/dispenser. After washing, 30 microL of PBS with 0.01% TX-100 containing Hoechst dye was dispensed into the each well of the plates for nuclear staining. 384-well plates were imaged on an automated, widefield high content imager (INCell 2200, GE Healthcare) using a 10x/0.45 NA lens and standard DAPI (nuclear stain) and mCherry (cy5) excitation and emission filters. The TIFFs were quantitated using the canned Multi Target Analysis protocol (GE Investigator Workstation software v3.7.2). Briefly, nuclei from the DAPI channel were identified using top hat segmentation and a sensitivity setting of 96 and minimum size area of 35 microm2. A recombinant Zika viral infection was monitored in the Cy5 channel (cells) using a 2 microm collar dilation from the nuclear bitmap. mCherry objects with an average nuclear RFU intensity above 450 (3 stdev above mean negative control wells) were considered "mcherry positive" and data was analyzed by percent infection rate.
SMILES,Potency [1],Potency [2],Potency [3],Potency [4],Potency [5],Potency [6],outcome [7],Potency [8],Potency [9]
COc1cc2c(c(OC)c1O)C(c1ccc(O)cc1)C1C(=O)OC3C(COC(=O)C1=C2)OC(CO)(OC1OC(COC(=O)/C=C/c2ccc(OC4OC(C)C(O)C(O)C4O)cc2)C(O)C(O)C1O)C3O (stereo not drawn),7.44 µM (active),inactive,7.44 µM (active),–,–,–,–,–,–
O=C(O)CC/C=C\C[C@H]1CO[C@@H](c2ccccc2Cl)O[C@H]1c1ccccc1O,31.2 µM (active),inactive,44.1 µM (active),–,–,–,–,–,–
CCCCCC(=O)N1CCC[C@H]1C(=O)N[C@@H](Cc1ccc(O)cc1)C(=O)OC (Hexanoyl-Pro-Tyr-OMe),inactive,inactive,inactive,–,–,–,–,–,–
COc1ccc(C2C(C(=O)O)C(C(=O)O)C2c2ccc(OC)cc2O[C@@H]2O[C@H](CO)[C@@H](O)[C@H](O)[C@H]2O)c(O[C@@H]2O[C@H](CO)[C@@H](O)[C@H](O)[C@H]2O)c1 (stereo partly drawn),9.26 µM (active),7.94 µM (active),11.7 µM (active),inactive,–,–,–,–,–
C=C1C2CCC3C(CCC4[C@@]3(C)CCC[C@@]4(C)C(=O)O)(C2)[C@@H]1OC(=O)/C(C)=C\C (stereo partly drawn),6.81 µM (active),6.31 µM (active),6.07 µM (active),10 µM (active),39.8 µM (active),8.91 µM (active),inactive,–,–
Cc1ccccc1NC(=O)Nc1ccc(CN2C(=O)N([C@@H](CC(C)C)C(=O)N[C@@H](CC(=O)O)c3ccccc3)C(=O)C2(C)C)cc1,35 µM (active),–,27.8 µM (active),7.08 µM (active),10 µM (active),inactive,inactive,inactive,inactive
COc1cc(Nc2ccc([N+](=O)[O-])cc2C(=O)O)cc2ccccc12,1.97 µM (active),2.24 µM (active),2.21 µM (active),2.82 µM (active),2.82 µM (active),1.41 µM (active),inactive,–,–
COc1cccc(OC)c1-c1cc(C(=O)N[C@@H](CC(C)C)C(=O)O)nn1-c1ccnc2cc(Cl)ccc12,17.5 µM (active),22.4 µM (active),12.4 µM (active),10 µM (active),31.6 µM (active),inactive,inactive,–,inactive
COc1cccc(CNc2ccc(S(=O)(=O)Nc3nc4ccccc4s3)cc2)c1O,3.93 µM (active),3.55 µM (active),3.93 µM (active),6.31 µM (active),–,–,inactive,–,inactive
O=C1NC(=O)/C(=C/c2cccc(C(F)(F)F)c2)S1,4.41 µM (active),2.51 µM (active),3.93 µM (active),3.55 µM (active),100 µM (active),20 µM (active),–,–,–
CC(C)=CCC[C@@](C)(O)[C@H]1CC[C@]2(C)[C@@H]1[C@H](O)CC1[C@@]3(C)CC[C@H](O[C@@H]4O[C@H](CO)[C@@H](O)[C@H](O)[C@H]4O[C@@H]4O[C@H](CO)[C@@H](O)[C@H](O)[C@H]4O)C(C)(C)[C@@H]3CC[C@]12C (stereo partly drawn),14.7 µM (active),inactive,16.5 µM (active),–,–,–,–,–,–
COc1cc(CCCO)ccc1O[C@@H]1O[C@H](CO)[C@@H](O)[C@H](O)[C@H]1O,34.3 µM (active),inactive,34.3 µM (active),–,–,–,–,–,–
CC(=O)OC12CC(C)C(OC(=O)c3ccccc3)C1/C=C(/C)C(OC(=O)c1ccccc1)CC(=O)C(C)(C)/C=C/C(C)C2=O (stereo not drawn),4.64 µM (active),6.31 µM (active),3.68 µM (active),7.08 µM (active),–,35.5 µM (active),inactive,–,–
CCOc1ccc(-c2cc(NC(=O)c3c(F)cccc3F)c(C(=O)O)s2)cc1,4.41 µM (active),–,3.12 µM (active),5.01 µM (active),7.08 µM (active),5.01 µM (active),inactive,27.8 µM (active),–
Cc1ccc2[nH]c(=O)c(C3=NN(C(=O)CCC(=O)O)C(c4ccc(Br)cc4)C3)c(-c3ccccc3)c2c1 (stereo not drawn),3.93 µM (active),6.31 µM (active),3.93 µM (active),3.16 µM (active),inactive,inactive,inactive,49.4 µM (active),–
CC1(C)[C@H]2C[C@H](C/C=C\CCCC(=O)O)[C@@H](NC(=O)c3csc4ccc(O)cc34)[C@@H]1C2,24.8 µM (active),14.1 µM (active),31.2 µM (active),inactive,–,–,–,–,–
C=C1CCC2C(C)(C)CCC[C@]2(C)[C@H]1CC/C(C)=C/C(=O)O (stereo partly drawn),11.1 µM (active),3.55 µM (active),4.94 µM (active),5.62 µM (active),2 µM (active),–,inactive,39.3 µM (active),–
